# In paper PMC11024108:
# Tests used:
# [1] = target: Cytochrome c oxidase assembly factor 7 (UniProt Q96BR5); assay: cross-link between two proteins; affinity purification or IP with mass spectrometry; cross-linking mass spectrometry
# [2] = target: Alpha-actinin-2 (UniProt Q9JI91); assay: cross-link between two proteins; cross-linking mass spectrometry
# [3] = target: AP-2 complex subunit mu (UniProt P84091); assay: as above
# [4] = target: AP-2 complex subunit sigma (UniProt P62743); assay: as above
# [5] = target: SH3-containing GRB2-like protein 3-interacting protein 1 (UniProt Q8VD37); assay: as above
# [6] = target: AP-2 complex subunit beta (UniProt P63010); assay: as above
# [7] = target: AP-2 complex subunit mu (UniProt Q96CW1); assay: as above
# [8] = target: Epidermal growth factor receptor substrate 15-like 1 (UniProt Q9UBC2); assay: as above
# [9] = target: Phosphatidylinositol-binding clathrin assembly protein (UniProt Q13492); assay: as above
# [10] = target: Alpha-internexin (UniProt P46660); assay: as above
# [11] = target: ATP synthase F(1) complex subunit alpha, mitochondrial (UniProt P25705); assay: as above
# [12] = target: 14-3-3 protein zeta/delta (UniProt P63101); assay: as above
# [13] = target: ATP synthase F(0) complex subunit e, mitochondrial (UniProt P56385); assay: as above
# [14] = target: ATPase inhibitor, mitochondrial (UniProt Q9UII2); assay: as above
# [15] = target: Stress-70 protein, mitochondrial (UniProt P38646); assay: as above
# [16] = target: ATP synthase F(0) complex subunit 8 (UniProt P03928); assay: as above
# [17] = target: Trifunctional enzyme subunit alpha, mitochondrial (UniProt P40939); assay: as above
# [18] = target: Trifunctional enzyme subunit beta, mitochondrial (UniProt P55084); assay: as above
# [19] = target: AP-2 complex subunit beta (UniProt Q9DBG3); assay: as above
# [20] = target: AP2-associated protein kinase 1 (UniProt Q3UHJ0); assay: as above
# [21] = target: B-cell receptor-associated protein 31 (UniProt Q61335); assay: as above
# [22] = target: 2-oxoglutarate dehydrogenase-like, mitochondrial (UniProt Q9ULD0); assay: as above
# [23] = target: 14-3-3 protein zeta/delta (UniProt P63104); assay: as above
# [24] = target: Actin, cytoplasmic 1 (UniProt P60710); assay: as above
# [25] = target: Bifunctional glutamate/proline--tRNA ligase (UniProt Q8CGC7); assay: as above
# [26] = target: Elongation factor Tu, mitochondrial (UniProt P49411); assay: cross-linking mass spectrometry
# [27] = target: Large ribosomal subunit protein bL12m (UniProt P52815); assay: cross-linking mass spectrometry
# [28] = target: Large ribosomal subunit protein mL45 (UniProt Q9BRJ2); assay: cross-linking mass spectrometry
# [29] = target: Leucine-rich PPR motif-containing protein, mitochondrial (UniProt P42704); assay: cross-linking mass spectrometry
# [30] = target: 3-hydroxyacyl-CoA dehydrogenase type-2 (UniProt Q99714); assay: cross-link between two proteins; cross-linking mass spectrometry
# [31] = target: ATP synthase peripheral stalk subunit OSCP, mitochondrial (UniProt P48047); assay: as above
# [32] = target: Acyl-coenzyme A thioesterase 9, mitochondrial (UniProt Q9Y305); assay: as above
# [33] = target: Alpha-aminoadipic semialdehyde dehydrogenase (UniProt P49419); assay: as above
# [34] = target: Aspartate--tRNA ligase, mitochondrial (UniProt Q6PI48); assay: as above
# [35] = target: Delta(3,5)-Delta(2,4)-dienoyl-CoA isomerase, mitochondrial (UniProt Q13011); assay: as above
# [36] = target: Elongation factor G, mitochondrial (UniProt Q96RP9); assay: as above
# [37] = target: Heat shock protein 75 kDa, mitochondrial (UniProt Q12931); assay: as above
# [38] = target: Hydroxyacyl-coenzyme A dehydrogenase, mitochondrial (UniProt Q16836); assay: as above
# [39] = target: Isocitrate dehydrogenase [NAD] subunit alpha, mitochondrial (UniProt P50213); assay: as above
# [40] = target: NADH dehydrogenase [ubiquinone] 1 alpha subcomplex subunit 5 (UniProt Q16718); assay: as above
# [41] = target: Polyribonucleotide nucleotidyltransferase 1, mitochondrial (UniProt Q8TCS8); assay: as above
# [42] = target: Presequence protease, mitochondrial (UniProt Q5JRX3); assay: as above
# [43] = target: Solute carrier family 25 member 3 (UniProt Q00325); assay: as above
# [44] = target: Stomatin-like protein 2, mitochondrial (UniProt Q9UJZ1); assay: as above
# [45] = target: Succinate-semialdehyde dehydrogenase, mitochondrial (UniProt P51649); assay: as above
# [46] = target: Transcription factor A, mitochondrial (UniProt Q00059); assay: as above
# [47] = target: Tyrosine--tRNA ligase, mitochondrial (UniProt Q9Y2Z4); assay: as above
# [48] = target: Zeta-crystallin (UniProt Q08257); assay: as above
# [49] = target: BOS complex subunit NOMO2 (UniProt Q5JPE7); assay: as above
# [50] = target: Neurofilament heavy polypeptide (UniProt P19246); assay: as above
# [51] = target: Neurofilament medium polypeptide (UniProt P08553); assay: as above
# [52] = target: ADP/ATP translocase 2 (UniProt P51881); assay: as above
# [53] = target: ATP synthase peripheral stalk subunit d, mitochondrial (UniProt Q9DCX2); assay: as above
# [54] = target: ADP-ribosylation factor-like protein 8B (UniProt Q9NVJ2); assay: as above
# [55] = target: Actin-binding protein WASF1 (UniProt Q8R5H6); assay: as above
# [56] = target: AP-3 complex subunit mu-1 (UniProt Q9Y2T2); assay: as above
# [57] = target: AP-3 complex subunit beta-2 (UniProt Q9JME5); assay: as above
# [58] = target: AP-3 complex subunit sigma-1 (UniProt Q9DCR2); assay: as above
# [59] = target: Aconitate hydratase, mitochondrial (UniProt Q99798); assay: as above
# [60] = target: Malate dehydrogenase, mitochondrial (UniProt P40926); assay: as above
# [61] = target: ATP-dependent 6-phosphofructokinase, platelet type (UniProt Q9WUA3); assay: as above
# [62] = target: 3-hydroxyisobutyryl-CoA hydrolase, mitochondrial (UniProt Q6NVY1); assay: as above
# [63] = target: Annexin A11 (UniProt P50995); assay: as above
# [64] = target: Amphiphysin (UniProt Q7TQF7); assay: as above
# [65] = target: Brain acid soluble protein 1 (UniProt Q91XV3); assay: as above
# [66] = target: P2X purinoceptor 7 (UniProt Q9Z1M0); assay: as above
# [67] = target: Adenylate kinase 2, mitochondrial (UniProt P54819); assay: as above
# [68] = target: Cytochrome c (UniProt P99999); assay: as above
# [69] = target: Glycerol-3-phosphate dehydrogenase, mitochondrial (UniProt P43304); assay: as above
# [70] = target: Ataxin-2 (UniProt Q99700); assay: as above
# [71] = target: Charged multivesicular body protein 3 (UniProt Q9Y3E7); assay: cross-linking mass spectrometry
# [72] = target: Charged multivesicular body protein 2b (UniProt Q9UQN3); assay: cross-link between two proteins; cross-linking mass spectrometry
# [73] = target: COMM domain-containing protein 8 (UniProt Q9CZG3); assay: as above
# [74] = target: Calnexin (UniProt P27824); assay: as above
# [75] = target: Transmembrane emp24 domain-containing protein 10 (UniProt P49755); assay: as above
# [76] = target: Calreticulin (UniProt P27797); assay: as above
# Sequence of AP-2 complex subunit beta (UniProt Q9DBG3) (Q9DBG3 whole entry, one chain of several): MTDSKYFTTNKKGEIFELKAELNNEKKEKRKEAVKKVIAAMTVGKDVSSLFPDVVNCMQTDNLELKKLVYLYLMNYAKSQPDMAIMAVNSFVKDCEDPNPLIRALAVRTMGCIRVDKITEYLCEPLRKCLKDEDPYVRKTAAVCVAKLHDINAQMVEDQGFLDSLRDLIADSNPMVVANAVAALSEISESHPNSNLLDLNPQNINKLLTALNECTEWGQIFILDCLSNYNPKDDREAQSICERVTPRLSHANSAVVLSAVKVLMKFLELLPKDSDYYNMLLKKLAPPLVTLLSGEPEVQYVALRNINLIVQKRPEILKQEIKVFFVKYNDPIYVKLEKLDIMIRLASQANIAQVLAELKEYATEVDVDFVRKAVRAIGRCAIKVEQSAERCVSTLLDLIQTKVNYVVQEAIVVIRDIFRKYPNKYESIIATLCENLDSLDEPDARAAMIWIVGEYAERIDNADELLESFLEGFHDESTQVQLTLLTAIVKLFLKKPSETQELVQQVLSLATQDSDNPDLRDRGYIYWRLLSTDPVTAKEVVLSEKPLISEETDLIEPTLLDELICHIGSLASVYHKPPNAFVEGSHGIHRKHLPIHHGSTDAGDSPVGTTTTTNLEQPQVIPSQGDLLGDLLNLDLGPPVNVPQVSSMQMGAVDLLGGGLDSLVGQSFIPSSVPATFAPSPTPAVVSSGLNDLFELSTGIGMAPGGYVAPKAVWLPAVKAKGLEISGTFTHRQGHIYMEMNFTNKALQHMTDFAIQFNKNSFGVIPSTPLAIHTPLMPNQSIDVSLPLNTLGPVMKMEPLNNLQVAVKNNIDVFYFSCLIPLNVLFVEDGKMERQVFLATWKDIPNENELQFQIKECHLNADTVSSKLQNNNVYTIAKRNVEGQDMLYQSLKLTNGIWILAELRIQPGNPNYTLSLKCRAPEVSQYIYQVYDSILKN
# Sequence of Alpha-internexin (P46660 whole entry): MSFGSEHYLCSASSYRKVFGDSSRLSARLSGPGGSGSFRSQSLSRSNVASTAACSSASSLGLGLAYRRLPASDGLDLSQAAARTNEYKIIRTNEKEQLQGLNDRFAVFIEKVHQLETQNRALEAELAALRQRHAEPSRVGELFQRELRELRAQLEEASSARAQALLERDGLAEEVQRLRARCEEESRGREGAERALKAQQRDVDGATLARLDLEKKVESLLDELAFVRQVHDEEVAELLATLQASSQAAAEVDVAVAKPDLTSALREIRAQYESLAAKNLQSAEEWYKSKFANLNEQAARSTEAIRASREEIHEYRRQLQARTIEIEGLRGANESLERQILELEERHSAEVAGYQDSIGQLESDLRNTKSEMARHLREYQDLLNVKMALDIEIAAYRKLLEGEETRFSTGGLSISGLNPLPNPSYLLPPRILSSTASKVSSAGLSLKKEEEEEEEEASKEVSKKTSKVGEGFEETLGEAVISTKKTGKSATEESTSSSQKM
# Sequence of ATP synthase peripheral stalk subunit d, mitochondrial, O75947 (O75947 whole entry): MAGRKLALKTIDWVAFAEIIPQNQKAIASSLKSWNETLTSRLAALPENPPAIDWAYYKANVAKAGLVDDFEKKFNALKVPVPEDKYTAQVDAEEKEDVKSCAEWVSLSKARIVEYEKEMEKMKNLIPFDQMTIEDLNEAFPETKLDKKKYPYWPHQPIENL
# Sequence of 14-3-3 protein zeta/delta (UniProt P63101) (P63101 whole entry, stated change not applied): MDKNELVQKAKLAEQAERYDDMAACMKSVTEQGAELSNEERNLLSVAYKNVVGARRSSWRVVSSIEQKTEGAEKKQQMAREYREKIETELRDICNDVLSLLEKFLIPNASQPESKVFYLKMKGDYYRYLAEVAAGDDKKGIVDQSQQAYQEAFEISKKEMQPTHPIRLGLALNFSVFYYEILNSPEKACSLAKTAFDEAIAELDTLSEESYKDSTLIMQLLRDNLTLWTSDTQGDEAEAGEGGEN
# Sequence of AP2-associated protein kinase 1 (Q3UHJ0 whole entry): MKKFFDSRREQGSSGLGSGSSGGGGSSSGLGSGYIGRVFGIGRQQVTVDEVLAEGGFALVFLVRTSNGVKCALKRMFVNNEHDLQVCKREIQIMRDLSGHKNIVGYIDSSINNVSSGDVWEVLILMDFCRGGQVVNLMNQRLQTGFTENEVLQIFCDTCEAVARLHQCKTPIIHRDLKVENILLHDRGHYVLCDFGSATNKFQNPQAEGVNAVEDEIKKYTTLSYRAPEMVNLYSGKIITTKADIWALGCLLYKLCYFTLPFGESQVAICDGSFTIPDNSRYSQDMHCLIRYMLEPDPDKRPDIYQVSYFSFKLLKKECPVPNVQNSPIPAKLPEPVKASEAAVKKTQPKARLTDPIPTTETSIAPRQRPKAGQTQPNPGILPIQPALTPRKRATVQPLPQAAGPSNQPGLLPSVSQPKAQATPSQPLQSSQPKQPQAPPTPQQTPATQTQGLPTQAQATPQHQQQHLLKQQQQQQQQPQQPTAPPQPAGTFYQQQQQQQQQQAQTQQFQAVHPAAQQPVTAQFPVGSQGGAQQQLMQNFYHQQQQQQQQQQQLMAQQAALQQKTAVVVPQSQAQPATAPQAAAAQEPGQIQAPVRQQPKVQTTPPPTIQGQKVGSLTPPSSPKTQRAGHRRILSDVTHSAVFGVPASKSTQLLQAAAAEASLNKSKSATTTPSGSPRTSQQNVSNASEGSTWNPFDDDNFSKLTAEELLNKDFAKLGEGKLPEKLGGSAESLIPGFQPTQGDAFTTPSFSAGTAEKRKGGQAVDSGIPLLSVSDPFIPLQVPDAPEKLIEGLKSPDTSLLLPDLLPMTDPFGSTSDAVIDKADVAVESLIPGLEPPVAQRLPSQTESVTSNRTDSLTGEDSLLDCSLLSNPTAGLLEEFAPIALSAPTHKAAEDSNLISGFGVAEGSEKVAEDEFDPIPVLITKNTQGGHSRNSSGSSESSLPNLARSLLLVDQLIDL
# Sequence of ATP synthase F(0) complex subunit e, mitochondrial (P56385 whole entry, one chain of several): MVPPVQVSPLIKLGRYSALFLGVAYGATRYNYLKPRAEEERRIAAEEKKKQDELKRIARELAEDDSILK
# Sequence of Glyceraldehyde-3-phosphate dehydrogenase, P16858 (P16858 whole entry): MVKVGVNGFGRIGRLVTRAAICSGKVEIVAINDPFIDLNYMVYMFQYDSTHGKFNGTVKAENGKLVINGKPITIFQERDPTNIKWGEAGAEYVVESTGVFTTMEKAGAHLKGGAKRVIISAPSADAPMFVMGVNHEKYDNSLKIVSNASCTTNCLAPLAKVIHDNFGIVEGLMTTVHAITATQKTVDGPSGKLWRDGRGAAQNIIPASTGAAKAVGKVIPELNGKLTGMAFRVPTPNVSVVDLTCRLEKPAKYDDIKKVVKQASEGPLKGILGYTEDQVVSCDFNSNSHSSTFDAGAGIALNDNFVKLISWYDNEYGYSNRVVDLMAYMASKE
# Sequence of Solute carrier family 25 member 3 (Q00325 whole entry): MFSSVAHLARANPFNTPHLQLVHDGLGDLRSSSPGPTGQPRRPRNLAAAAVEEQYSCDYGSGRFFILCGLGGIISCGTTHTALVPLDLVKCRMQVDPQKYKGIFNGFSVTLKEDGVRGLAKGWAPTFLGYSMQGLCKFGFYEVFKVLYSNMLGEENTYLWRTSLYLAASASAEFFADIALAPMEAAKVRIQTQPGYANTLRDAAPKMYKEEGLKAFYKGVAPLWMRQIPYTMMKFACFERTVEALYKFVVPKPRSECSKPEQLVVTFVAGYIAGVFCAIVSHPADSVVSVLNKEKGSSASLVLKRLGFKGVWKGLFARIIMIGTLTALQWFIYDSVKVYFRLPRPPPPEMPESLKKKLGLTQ
# Sequence of Trifunctional enzyme subunit alpha, mitochondrial, P40939 (P40939 whole entry): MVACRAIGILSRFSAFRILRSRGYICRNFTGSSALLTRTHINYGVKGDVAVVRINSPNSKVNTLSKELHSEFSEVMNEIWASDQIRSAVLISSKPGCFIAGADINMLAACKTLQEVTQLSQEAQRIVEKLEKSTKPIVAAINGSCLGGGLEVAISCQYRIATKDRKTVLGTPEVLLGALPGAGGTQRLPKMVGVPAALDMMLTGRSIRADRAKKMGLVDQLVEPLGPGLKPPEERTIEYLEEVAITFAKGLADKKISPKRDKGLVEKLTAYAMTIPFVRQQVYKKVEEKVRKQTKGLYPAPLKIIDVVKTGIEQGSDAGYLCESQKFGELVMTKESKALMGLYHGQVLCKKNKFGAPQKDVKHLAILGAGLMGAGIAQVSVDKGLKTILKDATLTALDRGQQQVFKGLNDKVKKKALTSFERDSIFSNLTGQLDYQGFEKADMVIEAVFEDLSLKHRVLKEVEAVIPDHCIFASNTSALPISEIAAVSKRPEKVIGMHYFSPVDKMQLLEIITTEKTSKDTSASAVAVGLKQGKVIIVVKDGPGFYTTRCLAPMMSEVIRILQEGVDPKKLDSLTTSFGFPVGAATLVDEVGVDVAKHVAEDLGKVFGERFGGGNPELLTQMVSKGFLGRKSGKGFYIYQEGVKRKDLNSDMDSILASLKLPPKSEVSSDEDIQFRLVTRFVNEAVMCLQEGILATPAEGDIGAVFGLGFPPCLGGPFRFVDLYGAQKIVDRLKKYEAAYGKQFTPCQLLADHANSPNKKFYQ
# Sequence of Peptidyl-prolyl cis-trans isomerase B, P23284 (P23284 whole entry): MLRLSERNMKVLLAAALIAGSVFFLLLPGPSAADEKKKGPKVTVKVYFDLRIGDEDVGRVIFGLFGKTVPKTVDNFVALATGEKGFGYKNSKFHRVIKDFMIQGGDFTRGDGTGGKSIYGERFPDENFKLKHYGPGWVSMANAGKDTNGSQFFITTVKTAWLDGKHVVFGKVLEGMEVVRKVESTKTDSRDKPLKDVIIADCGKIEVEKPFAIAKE
# Sequence of NADH dehydrogenase [ubiquinone] 1 alpha subcomplex subunit 5 (Q16718 whole entry, one chain of several): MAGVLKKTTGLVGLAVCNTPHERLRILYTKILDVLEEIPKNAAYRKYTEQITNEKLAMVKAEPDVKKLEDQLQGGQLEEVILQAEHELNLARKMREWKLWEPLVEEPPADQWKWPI
# Sequence of Transmembrane emp24 domain-containing protein 10 (P49755 whole entry, the tested form may be a part): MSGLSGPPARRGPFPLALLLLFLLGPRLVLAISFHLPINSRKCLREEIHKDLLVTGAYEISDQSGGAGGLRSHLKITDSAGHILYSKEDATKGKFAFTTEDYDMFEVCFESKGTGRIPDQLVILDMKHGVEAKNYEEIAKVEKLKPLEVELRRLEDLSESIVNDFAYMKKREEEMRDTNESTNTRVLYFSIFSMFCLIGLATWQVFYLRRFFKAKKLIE
substance,measurement,setting,value
"Dynamin-like GTPase OPA1, mitochondrial, O60313",listed as a hit,[1],yes
"Synaptopodin, Q8CC35",listed as a hit,[2],yes
"AP-1 complex subunit beta-1, O35643",listed as a hit,[3],yes
same,listed as a hit,[4],yes
same,listed as a hit,[5],yes
"AP-2 complex subunit alpha-2, O94973",listed as a hit,[6],yes
same,listed as a hit,[7],yes
same,listed as a hit,[8],yes
same,listed as a hit,[9],yes
"Neurofilament medium polypeptide, P08553",listed as a hit,[10],yes
"ATP synthase peripheral stalk subunit b, mitochondrial, P24539",listed as a hit,[11],yes
"14-3-3 protein gamma, P61982",listed as a hit,[12],yes
"Trifunctional enzyme subunit beta, mitochondrial, P55084",listed as a hit,[13],yes
"ATP synthase F(1) complex subunit gamma, mitochondrial, P36542",listed as a hit,[14],yes
same,listed as a hit,[15],yes
"ATP synthase peripheral stalk subunit d, mitochondrial, O75947",listed as a hit,[16],yes
same,listed as a hit,[17],yes
same,listed as a hit,[18],yes
"AP-2 complex subunit mu, P84091",listed as a hit,[19],yes
same,listed as a hit,[20],yes
"B-cell receptor-associated protein 29, Q61334",listed as a hit,[21],yes
"2-oxoglutarate dehydrogenase complex component E1, Q02218",listed as a hit,[22],yes
"14-3-3 protein gamma, P61981",listed as a hit,[23],yes
"Adenylyl cyclase-associated protein 1, P40124",listed as a hit,[24],yes
"Isoleucine--tRNA ligase, cytoplasmic, Q8BU30",listed as a hit,[25],yes
"Malate dehydrogenase, mitochondrial, P40926",listed as a hit,[26],yes
same,listed as a hit,[27],yes
same,listed as a hit,[28],yes
same,listed as a hit,[29],yes
same,listed as a hit,[30],yes
same,listed as a hit,[31],yes
same,listed as a hit,[32],yes
same,listed as a hit,[33],yes
same,listed as a hit,[34],yes
same,listed as a hit,[35],yes
same,listed as a hit,[36],yes
same,listed as a hit,[37],yes
same,listed as a hit,[38],yes
same,listed as a hit,[39],yes
same,listed as a hit,[40],yes
same,listed as a hit,[41],yes
same,listed as a hit,[42],yes
same,listed as a hit,[43],yes
same,listed as a hit,[44],yes
same,listed as a hit,[45],yes
same,listed as a hit,[46],yes
same,listed as a hit,[47],yes
same,listed as a hit,[48],yes
"BOS complex subunit NOMO3, P69849",listed as a hit,[49],yes
"Neurofilament light polypeptide, P08551",listed as a hit,[10],yes
same,listed as a hit,[50],yes
same,listed as a hit,[51],yes
"ADP/ATP translocase 1, P48962",listed as a hit,[52],yes
"ATP synthase peripheral stalk subunit F6, mitochondrial, P97450",listed as a hit,[53],yes
"SH3-containing GRB2-like protein 3-interacting protein 1, Q8VD37",listed as a hit,[19],yes
"Trifunctional enzyme subunit alpha, mitochondrial, P40939",listed as a hit,[13],yes
same,listed as a hit,[43],yes
"AP-2 complex subunit mu, Q96CW1",listed as a hit,[54],yes
"14-3-3 protein epsilon, P62259",listed as a hit,[12],yes
"Cytoplasmic FMR1-interacting protein 2, Q5SQX6",listed as a hit,[55],yes
"AP-3 complex subunit beta-1, O00203",listed as a hit,[56],yes
"AP-3 complex subunit delta-1, O54774",listed as a hit,[57],yes
same,listed as a hit,[58],yes
"AP-2 complex subunit alpha-1, P17426",listed as a hit,[19],yes
same,listed as a hit,[20],yes
"WD repeat-containing protein 1, O88342",listed as a hit,[24],yes
"Fumarate hydratase, mitochondrial, P07954",listed as a hit,[59],yes
same,listed as a hit,[60],yes
"Neurofilament heavy polypeptide, P19246",listed as a hit,[10],yes
"ATP-dependent 6-phosphofructokinase, muscle type, P47857",listed as a hit,[61],yes
"Mitochondrial-processing peptidase subunit alpha, Q10713",listed as a hit,[62],yes
"Adaptin ear-binding coat-associated protein 1, Q9CR95",listed as a hit,[19],yes
"Annexin A7, P20073",listed as a hit,[63],yes
"Myc box-dependent-interacting protein 1, O08539",listed as a hit,[64],yes
"Glyceraldehyde-3-phosphate dehydrogenase, P16858",listed as a hit,[65],yes
same,listed as a hit,[66],yes
"Prohibitin 1, P35232",listed as a hit,[67],yes
same,listed as a hit,[68],yes
same,listed as a hit,[69],yes
"Ataxin-2-like protein, Q8WWM7",listed as a hit,[70],yes
"Charged multivesicular body protein 1a, Q9HD42",listed as a hit,[71],yes
same,listed as a hit,[72],yes
"COMM domain-containing protein 1, Q8K4M5",listed as a hit,[73],yes
"Peptidyl-prolyl cis-trans isomerase B, P23284",listed as a hit,[74],yes
same,listed as a hit,[75],yes
"Endoplasmic reticulum chaperone BiP, P11021",listed as a hit,[76],yes
